Experimental data from publication PMC4336329 (PLoS ONE, 2015).
The whole screen tested about 310,000 compounds, of which about 14,000 (4.5%) showed an effect of 50% or more. The effect is printed as a negative number. The sample as a whole holds a higher share of strong results than the screen did.

Molecular target: human ether-à-go-go-related gene (hERG) potassium channel (human, UniProt Q12809)
Test: primary screen, population patch clamp on CHO cells stably expressing hERG; higher = less effect of the substance
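Also: peak tail current of the secondary pulse compared with the same well before compound.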

Sequence of human ether-à-go-go-related gene (hERG) potassium channel (Q12809 whole entry, looked up): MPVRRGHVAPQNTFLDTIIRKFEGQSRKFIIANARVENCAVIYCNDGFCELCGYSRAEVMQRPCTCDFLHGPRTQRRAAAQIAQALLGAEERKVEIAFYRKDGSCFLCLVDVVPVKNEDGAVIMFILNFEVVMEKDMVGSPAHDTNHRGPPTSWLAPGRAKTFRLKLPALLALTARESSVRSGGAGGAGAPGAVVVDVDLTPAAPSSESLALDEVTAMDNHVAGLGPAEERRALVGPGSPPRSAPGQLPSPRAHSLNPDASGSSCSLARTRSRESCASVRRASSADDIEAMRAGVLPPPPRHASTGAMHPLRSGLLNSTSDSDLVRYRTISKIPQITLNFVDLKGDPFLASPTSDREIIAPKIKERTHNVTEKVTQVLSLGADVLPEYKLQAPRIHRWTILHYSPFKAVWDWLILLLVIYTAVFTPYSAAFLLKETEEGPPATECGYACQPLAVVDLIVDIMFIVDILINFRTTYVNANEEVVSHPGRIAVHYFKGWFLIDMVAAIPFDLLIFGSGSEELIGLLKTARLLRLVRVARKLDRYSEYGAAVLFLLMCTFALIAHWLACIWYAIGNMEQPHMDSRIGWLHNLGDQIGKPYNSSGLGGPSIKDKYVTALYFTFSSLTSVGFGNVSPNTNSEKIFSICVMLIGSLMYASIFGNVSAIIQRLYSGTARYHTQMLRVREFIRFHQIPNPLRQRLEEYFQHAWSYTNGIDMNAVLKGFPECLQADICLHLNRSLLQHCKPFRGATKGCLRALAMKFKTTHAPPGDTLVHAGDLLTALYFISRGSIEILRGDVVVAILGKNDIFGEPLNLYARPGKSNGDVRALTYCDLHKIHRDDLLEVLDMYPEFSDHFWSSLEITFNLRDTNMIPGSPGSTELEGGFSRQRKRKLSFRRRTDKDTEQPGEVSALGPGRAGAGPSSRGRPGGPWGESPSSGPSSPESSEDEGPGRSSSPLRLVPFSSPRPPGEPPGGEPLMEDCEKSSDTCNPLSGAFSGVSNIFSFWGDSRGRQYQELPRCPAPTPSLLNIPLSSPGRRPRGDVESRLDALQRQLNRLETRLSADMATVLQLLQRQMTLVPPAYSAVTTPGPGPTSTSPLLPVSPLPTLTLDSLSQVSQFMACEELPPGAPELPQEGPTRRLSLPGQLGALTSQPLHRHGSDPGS

In order of rising “hERG current change (%, negative = inhibition) at 10uM” value:
1. CC(C)Cn1c(=O)c2c(nc3n2CC(C)CN3Cc2ccccc2)n(C)c1=O (stereo not shown)  -83.3%
2. C=CCn1c(=O)c2c(nc3n2CCCN3CCc2ccc(OC)c(OC)c2)n(C)c1=O  -79.6%
3. CC(C)Cn1c(=O)c2c(nc3n2CCCN3CCc2ccccc2)n(C)c1=O  -76%
4. COc1ccc(OC)c(CN2CCCC(C(=O)c3ccccc3SC)C2)c1 (stereo not shown)  -75.9%
5. COc1cc(CN2CCCC(C(=O)c3ccccc3SC)C2)cc(OC)c1 (stereo not shown)  -74.4%
6. C=C(C)Cn1c(=O)c2c(nc3n2CCCN3CCc2ccccc2)n(C)c1=O  -73.3%
7. O=C(c1ccc(Cl)c(S(=O)(=O)NCc2ccco2)c1)N1CCN(c2ccc(F)cc2)CC1  -70.3%
8. CCOc1ccc2nc(NCCNC(=O)C3CC3)c(C)cc2c1  -63.7%
9. Cc1cc(C)c(NC(=O)C2CCCN2CCOC(=O)c2cccc([N+](=O)[O-])c2)c(C)c1.Cl (stereo not shown)  -63.2%
10. CCOc1ccc2nc(NCCNC(=O)C(C)C)c(C)cc2c1  -61%
11. N#Cc1ccc(CN2CCN(C(=O)c3ccc(S(=O)(=O)NCc4ccco4)cc3)CC2)cc1  -59.8%
12. COc1cc(OC)c(OC)cc1CN1CCCC(C(=O)c2ccccc2SC)C1 (stereo not shown)  -58.5%
13. COc1ccc2cc1Oc1ccc(cc1)C[C@H]1c3cc(c(OC)cc3CCN1C)Oc1c(OC)c(OC)cc3c1[C@@H](C2)N(C)CC3  -57.4%
14. COC(=O)C1=C(C(=O)OC)C(c2ccccc2O)c2sc(=O)[nH]c2S1 (stereo not shown)  -55.9%
15. COC(=O)C1=C(C(=O)OC)C(c2ccc(OC)c(OC)c2)c2sc(=O)[nH]c2S1 (stereo not shown)  -54.8%
16. COc1ccc(N2CCN(C(=O)c3ccc(S(=O)(=O)NCc4ccco4)cc3)CC2)cc1  -54.7%
17. COc1ccc2cc1Oc1ccc(cc1)C[C@H]1c3cc(c(OC)cc3CCN1C)Oc1c(O)c(OC)cc3c1[C@H](C2)N(C)CC3  -47.7%
18. COC(=O)C1=C(C(=O)OC)C(c2cc(Br)ccc2O)c2sc(=O)[nH]c2S1 (stereo not shown)  -47.6%
19. CCOc1ccc2nc(NCCNC(=O)C(C)(C)C)c(C)cc2c1  -46.1%
20. CCCn1c(=O)c2c(nc3n2CC(C)CN3Cc2ccccc2)n(C)c1=O (stereo not shown)  -39.4%
21. COc1ccc2cc1Oc1ccc(cc1)C[C@H]1c3cc(c(OC)cc3CCN1C)Oc1c(OC)c(OC)cc3c1[C@H](C2)N(C)CC3  -37.4%
22. CC1CN(Cc2ccccc2)c2nc3c(c(=O)n(C)c(=O)n3C)n2C1 (stereo not shown)  -36.1%
23. O=C(c1ccc(S(=O)(=O)NCc2ccco2)cc1)N1CCN(Cc2ccc3c(c2)OCO3)CC1  -32.5%
24. O=C(c1ccc(S(=O)(=O)NCc2ccco2)cc1)N1CCN(c2ccc(F)cc2)CC1  -31.5%
25. COc1ccc(O)c(CN2CCCC(C(=O)c3ccccc3SC)C2)c1 (stereo not shown)  -30.9%
26. Cc1cc(C)c(NC(=O)C2CCCN2CCOC(=O)c2ccccc2)c(C)c1.Cl (stereo not shown)  -26%
27. Cn1c(=O)n(Cc2ccccc2)c(=O)c2c1nc1n2CCCN1CCc1ccccc1  -26%
28. COCC(=O)NCCNc1nc2ccc(C)cc2cc1C  -24.9%
29. C=CCn1c(C)cc(-c2csc(NC(=O)CCc3nc4ccccc4c(=O)[nH]3)n2)c1C  -23.8%
30. CCCn1c(=O)c2c(nc3n2CCCN3CCc2ccc(OC)c(OC)c2)n(C)c1=O  -23.7%
31. C=C(C)Cn1c(=O)c2c(nc3n2CCCN3Cc2ccccc2)n(C)c1=O  -17.9%
32. COc1ccc(C2c3sc(=O)[nH]c3SC3C4CCC(C4)C23)cc1OC (stereo not shown)  -17.5%
33. Cc1cc(C)c(NC(=O)C2CCCN2CCO)c(C)c1 (stereo not shown)  -14.5%
34. COc1ccccc1N1CCN(C(=O)c2ccc(Cl)c(S(=O)(=O)NCc3ccco3)c2)CC1  -14.2%
35. N#Cc1c(N)nc2c(c1-c1ccncc1)CCCCC2  -12.3%
36. CCOc1ccc2nc(NCCNC(=O)CC)c(C#N)cc2c1  -12%
37. N/C(=N\OC(=O)C12CC3CC(CC(C3)C1)C2)c1ccccc1  -11.1%
38. O=C(CSc1nc(-c2ccccc2)cs1)Nc1nccs1  -8.07%
39. COc1cccc(NC(=O)[C@@H]2CCCN2S(=O)(=O)c2cccc3cccnc23)c1  -5.87%
40. CCn1c(=O)c2c(nc3n2CCCN3CCc2ccc(OC)c(OC)c2)n(C)c1=O  -5.18%
41. COc1ccc(C(c2nnnn2C2CCCCC2)N2CCN(C)CC2)c(OC)c1 (stereo not shown)  -4.87%
42. CCOc1ccc(-n2nnc3c(=O)n(CC(=O)N4CCCc5ccccc54)cnc32)cc1  -4.52%
43. O=C(/C=C/c1ccc(S(=O)(=O)N2CCOCC2)cc1)NCc1ccccc1  -4.31%
44. CCOC(=O)N1CCN(C(=O)c2ccc(S(=O)(=O)NCc3ccco3)cc2)CC1  -2%
45. COCCN(C(=O)CCC(=O)Nc1nccs1)C(C(=O)NC(C)(C)C)c1ccc(F)cc1 (stereo not shown)  -1.98%
46. CC(=O)c1c(N2CCN(C(=O)c3ccco3)CC2)nc(=S)n(-c2ccccc2)c1C  -1.95%
47. Cc1cc(C)n(-c2nc3ccccc3c(=O)n2OCCOc2ccccc2)n1  -1.88%
48. Cn1c(=O)c2c(nc3n2CCCN3CCc2ccccc2)n(C)c1=O  -1.45%
49. O=C(NCC(=O)N(Cc1ccco1)C(C(=O)NC1CCCC1)c1ccncc1)c1cccs1 (stereo not shown)  -0.29%
50. COC(=O)C1CSc2[nH]c(=O)sc2C1c1ccc(OC)c(OC)c1 (stereo not shown)  0.0419%
51. O=C(CN1C(=O)c2cccc3cccc(c23)C1=O)N1CCCCC1  0.0571%
52. Cc1cc(NC(=O)c2ccc(Br)c(S(=O)(=O)N3CCCC3)c2)no1  0.115%
53. COC(=O)c1cc(CNC(=O)c2ccccc2Cl)ccc1OC  0.487%
54. COc1ccc2c(c1)C(=O)Cc1ccccc1O2  0.762%
55. COC(=O)C1=C(C(=O)OC)C(c2cc([N+](=O)[O-])ccc2O)c2sc(=O)[nH]c2S1 (stereo not shown)  1.28%
56. O=C(Nc1ccccc1)c1ccncc1  1.31%
57. COc1cc(NC(=O)Nc2cccc([N+](=O)[O-])c2)cc(OC)c1  1.42%
58. C/C(CC(=O)NC1CCCCCC1)=N\NC(=O)c1cnccn1  2.01%
59. O=C(NCCS(=O)(=O)N1CCN(c2ccccc2F)CC1)c1cccc(Br)c1  2.34%
60. COc1ccc2nc(/N=C/c3c(O)n(-c4cccc(Cl)c4)c(=O)[nH]c3=O)sc2c1  2.53%
61. O=C(c1ccc(S(=O)(=O)NCc2ccco2)cc1)N1CCN(Cc2ccccc2)CC1  2.86%
62. COCCCNC(=O)c1ccccc1NS(C)(=O)=O  4.15%
63. Cc1cccc(N2CCN(C(=O)c3ccc(Cl)c(S(=O)(=O)NCc4ccco4)c3)CC2)c1C  4.75%
64. O=C(Nc1nc2ccc(S(=O)(=O)N3CCCC3)cc2s1)C1CCCCC1  4.81%
65. COc1ccc(/C(N)=N/O)cc1O  5.51%
66. O=C(COC(=O)c1ccc(O)cc1O)NNC(=O)c1cccs1  6.45%
67. CSc1nc(N2CCOCC2)cc(N2CCOCC2)n1  7.09%
68. COc1ccc(C(CC(=O)N2CCC3(CC2)OCCO3)NS(=O)(=O)c2ccc(OC)cc2)cc1 (stereo not shown)  7.14%
69. COc1ccc(C(=O)NCCNc2nc3cc(C)c(C)cc3cc2C)cc1  7.22%
70. C/C(=N\NC(=O)c1ccn(C)n1)c1ccc(NC(=O)c2cccc(F)c2)cc1  8.11%
71. CCOC(=O)CC(=O)CSc1nc2nc(C)cc(C)n2n1  8.34%
72. Cc1cccc(NC(=O)CN2C(=O)COc3ccc(Cl)cc32)c1C  8.74%
73. O=c1[nH]c(-c2ccc(Cl)cc2)cs1  9.25%
74. O=C(N/N=C/c1cc([N+](=O)[O-])ccc1O)C1CC1  9.47%
75. CC(C)n1cnnc1SCC(=O)NCC(=O)Nc1ccc(F)cc1  11.2%
76. O=C1COc2ccc(C(=O)CSc3ccccc3C(=O)O)cc2N1  12.1%
77. COCCC(=O)N1CCCC(C(=O)c2ccccc2SC)C1 (stereo not shown)  13.1%
78. Cn1c(=O)n(CC(=O)O)c(=O)c2c1nc1n2CCCN1CCc1ccccc1  13.6%
79. CCOC(=O)C1C2C=CC3(CN(Cc4ccccc4)C(=O)C13)O2 (stereo not shown)  13.7%
80. COC(=O)CSc1nnc(CNc2ccc(F)cc2)o1  14.5%
81. Cc1ccc(-c2nc(C#N)c(N3CCC(C)CC3)o2)cc1  17.5%
82. CC(C)CN(C(=O)c1ccc(N2CCCC2=O)cc1)c1c(N)n(Cc2ccccc2)c(=O)[nH]c1=O  19.6%
83. CCc1ccc(OC(=O)c2cccnc2)cc1  21.6%
84. CC(NC(=O)c1ccccc1F)c1nnc(SCC(=O)NC2=NCCS2)n1C (stereo not shown)  22.3%
85. S=c1[nH]nc(-c2ccc(Cl)cc2)n1-c1cccnc1  23.5%
